The full data set covers some 8,800 targets. This sample favours those with a hit. About 0.5% of all pairs of compound and target were hits. A number with no mark means an inactive call.
What was measured:
Experiment in all cases: log2 fold change, soluble protein after heating vs DMSO (PISA); higher = thermal stabilisation; K562 lysate, 10 uM; active = over 0.2 and 3.5 SD of the protein, either way, in both replicates (recomputed)
erlotinib = compound: C#Cc1cccc(Nc2ncnc3cc(OCCOC)c(OCCOC)cc23)c1 [erlotinib]
Method in brief: (§1)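 Values give the log-two fold change in thermal stability against solvent controls, from duplicates. Crude K562 extract at 1 mg/mL protein, made by dounce homogenisation in PBS pH 7.4 with 1 mM MgCl2, was treated with 10 μM compound for 30 min. After 3 min heating across 48°C-58°C, aliquots were pooled, adjusted to 0.5% NP-40 at 4°C and centrifuged at 21,000xg for 90 min. The supernatant was measured by TMTpro 16plex LC-MS/MS with channel sums equalised.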

[1] = compound: C1=CC(=CC=C1C2=NC3=C(N2)C=C(C=C3)C(=O)N)OC4=CC=C(C=C4)Cl
Method in brief: as §1

[2] = compound: C1=CC=C(C=C1)C2=NC(=C(N2)C3=CC=NC=C3)C4=CC(=C(C=C4)Cl)O
Method in brief: as §1

[3] = compound: C1CCN(C1)C(=O)NC2=CC=CC(=C2)NC3=NC=C(C(=N3)NCCC4=CN=CN4)Br
Method in brief: as §1

[4] = compound: C1CN(CCC1(CC2=CC=C(C=C2)Cl)N)C3=NC=NC4=C3C=CN4
Method in brief: as §1

IRAK-1-4 Inhibitor I = compound: C1COCCN1CCN2C3=CC=CC=C3N=C2NC(=O)C4=CC(=CC=C4)[N+](=O)[O-] [IRAK-1-4 Inhibitor I]
Method in brief: as §1

ralimetinib = compound: CC(C)(C)Cn1c(N)nc2ccc(-c3[nH]c(C(C)(C)C)nc3-c3ccc(F)cc3)nc21 [ralimetinib]
Method in brief: as §1

[5] = compound: CC(C)(O)CC(=O)NCCn1ccc2ncnc(Nc3ccc(Oc4cccc(C(F)(F)F)c4)c(Cl)c3)c21
Method in brief: as §1

[6] = compound: CC(C)C1=C2N=C(C=C(N2N=C1)NCC3=CC=CC=C3)NCCCCCCN
Method in brief: as §1

[7] = compound: CC1=C(C2=C(C=C1)C(=O)C3=CC=CC=C3N2CCCN)C
Method in brief: as §1

[8] = compound: CC1=C(C=C(C=C1)NC(=O)C2=CC(=CC=C2)N(C)C)NC(=O)C3=CC=C(C=C3)O
Method in brief: as §1

[9] = compound: C/C(=N\NC(=O)C1=CC(=CC=C1)S(=O)(=O)N2CCOCC2)/C3=C(C=CC(=C3)Cl)O
Method in brief: as §1

[10] = compound: C1=CC2=C(C=CC(=C2)/C=C\3/C(=O)NC(=NCC4=CC=CS4)S3)N=C1
Method in brief: as §1

[11] = compound: C1=CC2=NC=CN=C2C=C1/C=C/3\C(=O)NC(=O)S3
Method in brief: as §1

[12] = compound: C1=CC=C2C(=C1)C3=NNC4=CC=CC(=C43)C2=O
Method in brief: as §1

ibrutinib = compound: C=CC(=O)N1CCC[C@@H](n2nc(-c3ccc(Oc4ccccc4)cc3)c3c(N)ncnc32)C1 [ibrutinib]
Method in brief: as §1

[13] = compound: CC1=C(C(CC(=O)N1)C2=CC=C(C=C2)C(F)(F)F)C(=O)NC3=C(C=C4C(=C3)C=NN4)F
Method in brief: as §1

[14] = compound: CC(=O)c1cnc2ccc(-c3cc(Cl)c(O)c(Cl)c3)nc2c1N[C@H]1CC[C@H](CN(C)C)CC1
Method in brief: as §1

[15] = compound: CC1=C(C=C(C=C1)NC(=O)C2=CC(=CC=C2)C(C)(C)C#N)NC3=CC4=C(C=C3)N=CN(C4=O)C
Method in brief: as §1

[16] = compound: CC1=CC=C(C=C1)SC2=C3C=C(SC3=CN=C2)C(=O)N
Method in brief: as §1

Chain of UniProt Q15776 (Q15776 whole entry, looked up): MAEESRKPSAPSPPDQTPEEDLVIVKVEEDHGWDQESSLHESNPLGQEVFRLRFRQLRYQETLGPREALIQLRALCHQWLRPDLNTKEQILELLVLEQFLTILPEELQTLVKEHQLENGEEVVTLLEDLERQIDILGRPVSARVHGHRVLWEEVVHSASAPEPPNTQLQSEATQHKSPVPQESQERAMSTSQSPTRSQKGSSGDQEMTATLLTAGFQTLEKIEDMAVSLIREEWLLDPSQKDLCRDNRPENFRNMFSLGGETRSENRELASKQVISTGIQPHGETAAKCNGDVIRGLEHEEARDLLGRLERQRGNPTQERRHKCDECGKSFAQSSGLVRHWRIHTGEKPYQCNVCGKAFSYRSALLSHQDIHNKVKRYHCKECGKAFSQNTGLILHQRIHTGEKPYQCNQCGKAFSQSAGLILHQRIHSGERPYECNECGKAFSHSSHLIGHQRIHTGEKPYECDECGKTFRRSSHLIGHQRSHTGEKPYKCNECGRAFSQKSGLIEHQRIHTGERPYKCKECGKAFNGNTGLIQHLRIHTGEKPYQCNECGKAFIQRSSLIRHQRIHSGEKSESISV
Chain of UniProt P58557 (P58557 whole entry, looked up): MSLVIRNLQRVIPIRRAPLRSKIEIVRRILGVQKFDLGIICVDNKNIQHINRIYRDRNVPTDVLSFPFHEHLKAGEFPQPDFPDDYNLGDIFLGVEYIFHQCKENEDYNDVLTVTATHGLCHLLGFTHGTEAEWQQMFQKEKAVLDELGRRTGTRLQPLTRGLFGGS
Chain of UniProt P46939 (P46939 whole entry, looked up): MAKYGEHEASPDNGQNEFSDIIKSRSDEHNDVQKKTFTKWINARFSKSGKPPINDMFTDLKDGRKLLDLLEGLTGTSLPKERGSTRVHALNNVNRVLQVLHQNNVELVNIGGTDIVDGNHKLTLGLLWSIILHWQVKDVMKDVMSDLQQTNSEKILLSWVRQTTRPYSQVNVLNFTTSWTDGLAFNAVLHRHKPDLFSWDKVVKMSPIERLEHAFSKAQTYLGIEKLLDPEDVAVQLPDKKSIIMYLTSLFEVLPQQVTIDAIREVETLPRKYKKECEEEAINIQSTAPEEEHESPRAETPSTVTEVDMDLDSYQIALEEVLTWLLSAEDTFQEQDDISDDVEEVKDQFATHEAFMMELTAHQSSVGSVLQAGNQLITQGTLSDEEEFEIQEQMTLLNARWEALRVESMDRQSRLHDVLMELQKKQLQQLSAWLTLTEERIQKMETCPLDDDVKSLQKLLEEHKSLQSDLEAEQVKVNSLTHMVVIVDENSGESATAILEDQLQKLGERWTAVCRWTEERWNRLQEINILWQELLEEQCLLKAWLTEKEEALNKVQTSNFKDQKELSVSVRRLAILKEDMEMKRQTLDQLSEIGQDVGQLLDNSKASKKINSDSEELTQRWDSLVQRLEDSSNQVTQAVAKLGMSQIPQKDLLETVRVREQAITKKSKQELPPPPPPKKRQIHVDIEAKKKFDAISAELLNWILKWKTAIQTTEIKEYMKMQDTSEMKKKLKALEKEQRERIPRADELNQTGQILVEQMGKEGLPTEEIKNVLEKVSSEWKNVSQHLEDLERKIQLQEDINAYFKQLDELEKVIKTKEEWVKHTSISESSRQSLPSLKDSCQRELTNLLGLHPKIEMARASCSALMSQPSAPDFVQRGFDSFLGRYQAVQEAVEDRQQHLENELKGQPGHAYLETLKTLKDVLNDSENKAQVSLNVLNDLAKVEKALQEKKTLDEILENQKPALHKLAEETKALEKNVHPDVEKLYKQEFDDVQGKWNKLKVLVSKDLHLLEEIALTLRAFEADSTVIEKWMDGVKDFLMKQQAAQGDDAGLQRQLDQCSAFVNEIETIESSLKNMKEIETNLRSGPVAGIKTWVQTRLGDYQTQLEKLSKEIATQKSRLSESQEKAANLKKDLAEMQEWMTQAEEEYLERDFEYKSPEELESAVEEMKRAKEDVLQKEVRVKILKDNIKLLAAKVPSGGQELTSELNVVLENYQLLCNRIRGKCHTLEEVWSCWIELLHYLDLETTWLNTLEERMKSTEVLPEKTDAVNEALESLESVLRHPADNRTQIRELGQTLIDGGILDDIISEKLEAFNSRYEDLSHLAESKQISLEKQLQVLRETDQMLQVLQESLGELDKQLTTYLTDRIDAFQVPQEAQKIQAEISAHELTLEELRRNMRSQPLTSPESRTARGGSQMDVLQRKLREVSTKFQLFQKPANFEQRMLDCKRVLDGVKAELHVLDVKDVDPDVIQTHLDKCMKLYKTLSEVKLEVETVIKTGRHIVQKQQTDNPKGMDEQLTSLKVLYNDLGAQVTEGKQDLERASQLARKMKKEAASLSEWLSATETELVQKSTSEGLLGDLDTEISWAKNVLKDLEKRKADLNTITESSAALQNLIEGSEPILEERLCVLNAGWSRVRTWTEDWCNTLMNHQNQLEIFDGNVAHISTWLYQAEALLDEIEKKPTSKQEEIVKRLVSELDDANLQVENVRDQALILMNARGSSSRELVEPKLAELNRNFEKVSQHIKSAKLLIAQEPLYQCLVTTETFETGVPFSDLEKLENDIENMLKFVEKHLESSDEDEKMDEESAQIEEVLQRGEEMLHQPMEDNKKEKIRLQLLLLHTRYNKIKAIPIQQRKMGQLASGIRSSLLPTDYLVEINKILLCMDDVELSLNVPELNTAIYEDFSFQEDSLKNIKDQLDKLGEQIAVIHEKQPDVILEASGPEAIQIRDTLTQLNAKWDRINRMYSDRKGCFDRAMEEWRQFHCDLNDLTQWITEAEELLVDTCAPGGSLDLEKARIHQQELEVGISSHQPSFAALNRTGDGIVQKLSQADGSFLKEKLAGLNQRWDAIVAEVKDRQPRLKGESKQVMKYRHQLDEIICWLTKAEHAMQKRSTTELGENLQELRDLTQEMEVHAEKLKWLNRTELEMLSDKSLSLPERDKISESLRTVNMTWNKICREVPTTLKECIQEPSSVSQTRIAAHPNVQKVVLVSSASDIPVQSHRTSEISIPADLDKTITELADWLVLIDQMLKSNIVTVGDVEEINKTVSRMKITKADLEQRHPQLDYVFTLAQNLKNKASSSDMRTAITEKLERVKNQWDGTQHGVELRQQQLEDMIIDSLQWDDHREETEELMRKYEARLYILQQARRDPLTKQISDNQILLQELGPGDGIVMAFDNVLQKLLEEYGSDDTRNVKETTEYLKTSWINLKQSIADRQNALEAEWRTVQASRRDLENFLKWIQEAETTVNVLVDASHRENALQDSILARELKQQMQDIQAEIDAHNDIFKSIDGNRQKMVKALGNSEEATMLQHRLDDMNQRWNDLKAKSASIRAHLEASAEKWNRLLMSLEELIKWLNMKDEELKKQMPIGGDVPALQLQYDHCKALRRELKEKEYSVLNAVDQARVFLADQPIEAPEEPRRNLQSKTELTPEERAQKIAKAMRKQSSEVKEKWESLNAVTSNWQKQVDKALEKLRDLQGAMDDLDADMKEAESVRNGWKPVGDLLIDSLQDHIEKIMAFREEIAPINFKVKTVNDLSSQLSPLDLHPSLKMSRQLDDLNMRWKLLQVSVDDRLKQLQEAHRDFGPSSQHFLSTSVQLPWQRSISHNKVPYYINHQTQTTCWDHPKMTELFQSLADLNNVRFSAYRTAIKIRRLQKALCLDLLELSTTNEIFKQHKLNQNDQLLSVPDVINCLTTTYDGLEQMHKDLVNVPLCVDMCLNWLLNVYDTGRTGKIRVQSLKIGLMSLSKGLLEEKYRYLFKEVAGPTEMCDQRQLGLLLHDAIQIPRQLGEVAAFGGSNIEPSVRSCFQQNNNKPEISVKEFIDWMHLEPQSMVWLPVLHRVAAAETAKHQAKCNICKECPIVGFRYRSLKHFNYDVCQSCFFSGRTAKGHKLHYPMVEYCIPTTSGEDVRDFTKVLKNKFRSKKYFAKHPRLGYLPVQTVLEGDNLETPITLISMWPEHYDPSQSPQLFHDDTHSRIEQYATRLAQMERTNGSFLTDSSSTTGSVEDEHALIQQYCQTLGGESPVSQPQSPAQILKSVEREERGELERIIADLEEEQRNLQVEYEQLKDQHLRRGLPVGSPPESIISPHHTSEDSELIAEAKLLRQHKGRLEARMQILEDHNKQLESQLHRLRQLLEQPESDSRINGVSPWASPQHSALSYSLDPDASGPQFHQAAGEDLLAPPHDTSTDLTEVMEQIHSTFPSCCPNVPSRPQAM
Chain of UniProt Q9Y6I7 (Q9Y6I7 whole entry, looked up): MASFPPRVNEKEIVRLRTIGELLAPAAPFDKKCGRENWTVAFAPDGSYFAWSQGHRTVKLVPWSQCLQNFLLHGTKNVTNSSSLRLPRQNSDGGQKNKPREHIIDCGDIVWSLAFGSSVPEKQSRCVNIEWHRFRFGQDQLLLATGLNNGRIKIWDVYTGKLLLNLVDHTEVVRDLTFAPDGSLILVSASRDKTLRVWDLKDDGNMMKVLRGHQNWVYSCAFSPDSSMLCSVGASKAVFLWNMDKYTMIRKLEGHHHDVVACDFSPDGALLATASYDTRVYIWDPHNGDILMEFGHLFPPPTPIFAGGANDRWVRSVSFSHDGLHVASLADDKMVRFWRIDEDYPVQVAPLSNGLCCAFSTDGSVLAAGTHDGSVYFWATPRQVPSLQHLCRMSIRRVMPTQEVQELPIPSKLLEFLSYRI
Chain of UniProt Q15906 (Q15906 whole entry, looked up): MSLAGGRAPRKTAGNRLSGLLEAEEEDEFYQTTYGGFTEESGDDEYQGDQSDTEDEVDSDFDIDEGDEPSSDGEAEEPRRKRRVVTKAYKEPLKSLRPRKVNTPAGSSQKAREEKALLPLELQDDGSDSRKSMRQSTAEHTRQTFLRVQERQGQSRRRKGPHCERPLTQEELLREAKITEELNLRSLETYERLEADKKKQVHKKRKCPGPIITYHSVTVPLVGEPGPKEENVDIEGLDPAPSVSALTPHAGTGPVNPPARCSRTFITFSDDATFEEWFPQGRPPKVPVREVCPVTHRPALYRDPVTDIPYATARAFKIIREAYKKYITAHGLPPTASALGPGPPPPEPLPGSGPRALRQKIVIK
Chain of UniProt O00488 (O00488 whole entry, looked up): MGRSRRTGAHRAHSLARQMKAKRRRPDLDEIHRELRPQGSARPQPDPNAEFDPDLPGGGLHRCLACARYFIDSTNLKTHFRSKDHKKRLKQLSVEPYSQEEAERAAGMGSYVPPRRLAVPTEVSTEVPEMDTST

Row | Target | log2 fold change (erlotinib) | log2 fold change [1] | log2 fold change [2] | log2 fold change [3] | log2 fold change [4] | log2 fold change (IRAK-1-4 Inhibitor I) | log2 fold change (ralimetinib) | log2 fold change [5] | log2 fold change [6] | log2 fold change [7] | log2 fold change [8] | log2 fold change [9] | log2 fold change [10] | log2 fold change [11] | log2 fold change [12] | log2 fold change (ibrutinib) | log2 fold change [13] | log2 fold change [14] | log2 fold change [15] | log2 fold change [16]
1 | VASN (UniProt Q6EMK4) | -0.644 (active) | 0.071 | -0.191 | -0.277 | -0.01 | 0.222 | 0.332 | 0.172 | -0.004 | -0.255 | -0.295 | – | – | – | – | – | – | – | – | –
2 | URGCP (UniProt Q8TCY9) | – | – | -0.038 | – | – | 0.022 | -0.07 | -0.515 (active) | – | 0.008 | -0.042 | -0.024 | -0.075 | -0.01 | 0.051 | 0.081 | -0.05 | – | – | –
3 | VPS72 (UniProt Q15906) | 0.056 | 0.046 | -0.04 | 0.024 | 0.059 | -0.008 | 0.046 | -0.06 | -0.028 | 0.005 | -0.01 | -0.036 | -0.057 | – | 0.052 | – | -0.098 | 0.016 | 0 | -0.038
4 | ZYG11A (UniProt Q6WRX3) | -0.125 | -0.059 | -0.04 | – | – | -0.004 | 0.082 | -0.087 | -0.159 | – | 0.052 | – | – | -0.061 | – | 0.228 | 0.046 | 0.063 | – | -0.315
5 | ZNF845 (UniProt Q96IR2) | -0.033 | 0.102 | 0.047 | – | – | -0.044 | 0.093 | 0 | -0.061 | 0.072 | -0.012 | -0.145 | 0.02 | -0.09 | -0.123 | 0.087 | -0.047 | -0.039 | 0.005 | -0.109
6 | ZNF652 (UniProt Q9Y2D9) | – | – | – | – | – | – | – | – | – | – | – | – | – | – | – | – | – | – | 0.042 | –
7 | ZNF281 (UniProt Q9Y2X9) | -0.191 | -0.106 | 0.006 | – | – | 0.069 | -0.055 | 0.081 | 0.039 | -0.008 | -0.041 | – | – | – | – | – | – | – | -0.081 | –
8 | ZNF644 (UniProt Q9H582) | 0.192 | 0.071 | -0.115 | 0.036 | -0.037 | 0.035 | -0.023 | 0.052 | 0.038 | 0.042 | -0.02 | -0.085 | 0.075 | 0.066 | -0.04 | 0.07 | -0.061 | – | -0.005 | –
9 | ZNF593 (UniProt O00488) | -0.084 | 0.116 | -0.098 | 0 | 0.084 | 0.003 | 0.096 | 0.013 | -0.081 | -0.017 | -0.034 | -0.149 | 0.003 | 0.005 | 0.059 | 0.018 | – | 0.17 | -0.028 | -0.051
10 | WAC isoform 5 (UniProt Q9BTA9) | -0.01 | -0.156 | 0.062 | – | – | 0.018 | 0.059 | -0.145 | -0.038 | 0.127 | 0.096 | – | – | – | – | – | – | – | – | –
11 | UNKL (UniProt E9PDK2) | – | – | – | 0.155 | 0.156 | – | – | – | – | -0.086 | – | -0.088 | 0.166 | 0.061 | -0.122 | -0.191 | – | – | 0.025 | –
12 | ZKSCAN8 (UniProt Q15776) | -0.005 | -0.148 | -0.001 | 0.031 | 0.006 | 0.077 | -0.021 | -0.002 | 0.229 | 0.008 | 0.04 | -0.418 | 0.004 | – | -0.04 | – | 0.098 | 0.514 (active) | -0.008 | -0.054
13 | ZZEF1 (UniProt O43149) | 0.008 | -0.012 | -0.009 | -0.011 | -0.009 | 0.017 | -0.002 | -0.057 | -0.014 | -0.063 | 0.009 | -0.019 | 0.019 | -0.012 | -0.017 | 0.018 | -0.005 | -0.009 | 0.023 | -0.005
14 | ZSCAN26 (UniProt Q16670) | – | – | – | – | – | – | – | – | – | – | – | – | – | – | – | – | – | – | 0.007 | –
15 | XPOT (UniProt F5GYW6) | – | – | – | – | – | – | – | – | – | – | – | – | – | – | – | – | – | -0.027 | – | 0.041
16 | ZSWIM8 isoform 4 (UniProt A7E2V4) | 0.025 | -0.053 | -0.021 | -0.239 | 0.109 | -0.122 | 0.101 | -0.048 | 0.002 | 0.28 | 0.105 | 0.508 (active) | 0.02 | -0.044 | -0.163 | -0.08 | -0.017 | – | -0.131 | –
17 | ZBTB40 (UniProt Q9NUA8) | -0.044 | -0.014 | -0.045 | – | – | -0.048 | 0.096 | -0.012 | 0.057 | -0.042 | -0.007 | -0.019 | -0.075 | – | -0.017 | – | 0.081 | 0.035 | 0.009 | -0.044
18 | WIPI2 isoform 6 (UniProt Q9Y4P8) | – | – | – | – | – | – | – | – | – | – | – | – | – | 0.079 | – | -0.021 | – | – | – | –
19 | USP22 (UniProt Q9UPT9) | 0.072 | -0.025 | -0.003 | -0.021 | 0.004 | -0.005 | 0.023 | 0.006 | 0.027 | -0.034 | 0.056 | 0.019 | 0.048 | -0.022 | -0.013 | -0.031 | -0.057 | – | 0.065 | –
20 | ZNF346 (UniProt Q9UL40) | -0.057 | -0.009 | -0.014 | 0.016 | -0.002 | 0.015 | -0.019 | -0.075 | -0.012 | 0.111 | -0.004 | – | – | -0.035 | – | -0.041 | -0.08 | 0.008 | -0.019 | 0.018
21 | WSB1 (UniProt Q9Y6I7) | – | – | 0.037 | – | – | -0.093 | 0.08 | -0.006 | – | -0.037 | -0.028 | – | – | – | – | – | – | – | – | –
22 | VHL (UniProt P40337) | 0.088 | -0.016 | -0.09 | -0.007 | -0.107 | 0.02 | 0.09 | -0.027 | 0.06 | -0.109 | 0.024 | 0.034 | 0.059 | 0.032 | -0.003 | 0.033 | -0.045 | – | -0.013 | –
23 | UNC13A (UniProt Q9UPW8) | 0.069 | 0.039 | – | – | – | – | – | – | 0.022 | – | – | – | – | – | – | – | -0.053 | – | – | –
24 | UTRN isoform 2 (UniProt P46939) | -0.222 | 0.247 | – | 0.135 | 0.171 | – | – | – | -0.012 | – | – | – | – | -0.072 | – | -0.03 | – | – | – | –
25 | ZNF146 (UniProt Q15072) | – | – | – | – | – | – | – | – | – | -0.187 | – | – | – | – | – | – | – | – | – | –
26 | YBEY (UniProt P58557) | 0.101 | 0.009 | – | -0.011 | 0.111 | – | – | – | 0.016 | -0.029 | – | -0.164 | -0.039 | – | -0.031 | – | – | – | – | –

Source: the supplement of paper PMC10849652
